The source of these data is PubChem BioAssay (Tox21).

Test [1] is described as follows: qHTS assay to identify small molecule agonists of the vitamin D receptor (VDR) signaling pathway - cell viability counter screen (AID 743224). Note: nearly all actives have a fitted effect of over 50% in size. Note: potency is the fitted concentration of half-maximal effect. In short, it runs like this:
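Compounds were pin-transferred onto VDR-bla cells plated 4 h earlier; following 16 h incubation at 37C, cell viability was quantified by CellTiter-Glo luminescence after 30 min at room temperature.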
On the technique in general: qHTS replaces the single test concentration by a dilution series.

The nature of test [2]: qHTS assay to identify small molecule antagonists of the vitamin D receptor (VDR) signaling pathway - cell viability counter screen (AID 743225). Note: nearly all actives have a fitted effect of over 50% in size. Note: potency is the fitted concentration of half-maximal effect. The essentials:
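Luminescent cell viability (CellTiter-Glo) in VDR-bla HEK 293T cells after 16 h compound exposure at 37C in the presence of 3 nM final 1-alpha,25-dihydroxy vitamin D3.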

Test [3] in a line: qHTS assay to identify small molecule agonists of the NFkB signaling pathway (AID 1159509; active = well fitted curve in the direction sought with a large enough effect in the signal ratio in the repeat runs, not every such curve was filed as active; the % refers to the signal ratio; note: series mostly up to about 61 µM). The essentials: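 Beta-lactamase reporter assay run in quantitative high-throughput format on an NF-kB-responsive ME-180 line, with 5 hr compound treatment and a FRET-based blue/green fluorescence readout.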
The nature of test [4]: qHTS assay to identify small molecule agonists of the NFkB signaling pathway - cell viability counter screen (AID 1159515; calls by dose curve; note: series mostly up to about 61 µM; nearly all actives have a fitted effect of over 55% in size). In short, it runs like this:
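Parallel cytotoxicity counter screen in ME-180 cells carrying an NFkB-response-element beta-lactamase reporter, 2,000 cells/well. Compound exposure lasted 5 hr at 37 C, 5% CO2. Cell viability was quantified by CellTiter-Glo luminescence.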

Test [5] can be described thus: qHTS assay to identify small molecule agonists of the endoplasmic reticulum stress response signaling pathway - cell viability counter screen (AID 1159517; calls by dose curve;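 note: HeLa cells carrying an ER stress response element beta-lactamase reporter; series mostly up to about 61 µM; nearly all actives have a fitted effect of over 50% in size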). The essentials:
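After overnight attachment, ESRE-bla HeLa cells were treated with Tox21 library compounds for 5 hr. CellTiter-Glo luminescence, read 30 min post-addition at room temperature, reported viability.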

A short description of test [6]: qHTS assay to identify small molecule antagonists of the retinoid-related orphan receptor gamma (ROR-gamma) signaling pathway - cell viability counter screen (AID 1159520). Note: nearly all actives have a fitted effect of over 50% in size. The essentials: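 Cytotoxicity was read from cellular ATP (CellTiter-Glo luminescence) after 16 hr at 37 C with 1 uM doxycycline induction. The inducer was added 2 hr after compound transfer to Tet-on ROR gamma CHO cells.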

Test [7] addresses Nuclear receptor ROR-gamma (Homo sapiens) (UniProt P51449). The test is described as follows: qHTS assay to identify small molecule antagonists of the retinoid-related orphan receptor gamma (ROR-gamma) signaling pathway (AID 1159521; note: nearly all actives have a fitted effect of over 50% in size; note: potency is the fitted concentration of half-maximal effect). The essentials: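 CHO cells expressing RORγ under a TET-on promoter, luciferase under RORE control. Dox 1 uM final, 16 h; compounds added 2 h prior. Luminescence decrease measured.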

Test [8] can be described thus: qHTS assay to identify small molecule agonists of the AP-1 signaling pathway - cell viability counter screen (AID 1159525; calls by dose curve; note: nearly all actives have a fitted effect of over 55% in size). The essentials:
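Intracellular ATP by Cell Titer Glo luminescence (30 min, RT) in the same ME-180 AP-1-bla wells after the 5 h compound exposure at 37 °C. Normalised to tetra n-octyl ammonium bromide and DMSO controls.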

Test [9] can be described thus: qHTS assay to identify small molecule agonists of the AP-1 signaling pathway (AID 1159526; calls by dose curve).
Test [10] deals with Retinoic acid receptor RXR-alpha (Homo sapiens) (UniProt P19793). Kind of test: qHTS assay to identify small molecule agonists of the RXR signaling pathway (AID 1159527; calls by dose curve; note: nearly all actives have a fitted effect of over 35% in size). The essentials:
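Beta-lactamase reporter assay, agonist format. Engineered HEK 293T line, charcoal-stripped FBS at 2%, overnight (16 hr) exposure, fluorescence at 460 and 530 nm after 405 nm excitation.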

A short description of test [11]: qHTS assay to identify small molecule agonists of the RXR signaling pathway - cell viability counter screen (AID 1159529). Note: nearly all actives have a fitted effect of over 50% in size. Note: potency is the fitted concentration of half-maximal effect. The essentials: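 Same-well viability check after the LiveBLAzer FRET read: CellTiter-Glo added, luminescence measured after 30 min at room temperature. Reporter HEK 293T cells had been treated with compounds for 16 hr following a 5 hr preincubation.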

Test [12] can be described thus: qHTS assay to identify small molecule antagonists of the retinoid acid receptor (RAR) signaling pathway - cell viability counter screen (AID 1159551). Note: nearly all actives have a fitted effect of over 35% in size. The essentials: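 ATP-based viability, C3RL4 cells, 6 h at 37 C with 1 uM final retinol co-added after compound; luminescence read 30 min post CellTiter-Glo, RT.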
A short description of test [13]: qHTS assay to identify small molecule agonists of the retinoic acid receptor (RAR) signaling pathway (AID 1159553). In short, it runs like this:
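Quantitative high-throughput format: the Tox21 10K library was tested on C3RL4 RARE-luciferase cells for 6 hr at 37 C and 5% CO2, with luminescence measured after a 30 min room-temperature reagent step.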

Test [14] can be described thus: qHTS assay to identify small molecule antagonists of the retinoic acid receptor (RAR) signaling pathway (AID 1159552; note: nearly all actives have a fitted effect of over 50% in size). The essentials: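 Readout: luciferase luminescence, 30 min post-reagent at RT. Setup: C3RL4 RARE reporter cells, compounds plus retinol 1 uM final, 6 hr incubation at 37 C and 5% CO2.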
Test [15] can be described thus: qHTS assay to identify small molecule antagonists of the estrogen related receptor (ERR) signaling pathway (AID 1224819). The essentials: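 ERR reporter cell line (NTP) plated at 2,000 cells/well, settled 6 h at 37C/5% CO2, then exposed to LOPAC compounds for 18 h at 37C. One-Glo luciferase luminescence read after 30 min at room temperature.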
Test [16] is described as follows: qHTS assay to identify small molecule agonists of the estrogen related receptor (ERR) signaling pathway (AID 1224820). In short, it runs like this: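 Following a 6 h settling period, 2,000 ERR cells per well receive DMSO-dissolved compounds by pin tool and incubate 18 h at 37 C; agonist activity is scored from One-Glo luminescence read 30 min post-addition.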
For test [17], the system named is estrogen-related receptor alpha (ERRalpha) with PGC-1alpha coactivator, human. Kind of test: qHTS assay to identify small molecule antagonists of the estrogen related receptor signaling pathway with the pleiotropic PPARgamma coactivator (PGC) (AID 1224821; calls by dose curve). In short, it runs like this:
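Screening used NTP's PGC/ERR cells, dosed via pin tool with compound in DMSO alongside positive and negative controls. After 18 h at 37 C, One-Glo reagent sat 30 min at room temperature before luminescence detection.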

Molecules are shown by their SMILES. Records with an inconclusive call do not appear. Activity calls are given as the source filed them. Unless noted, calls come from the whole dose curve; as a rule, active = well fitted curve in the direction sought with a large enough effect in the repeat runs; inconclusive = weak or mixed curves; inactive = no such curve, though single readings can be large; an effect the other way counts as inactive or inconclusive.

Sequence of Retinoic acid receptor RXR-alpha (Homo sapiens) (P19793 whole entry, looked up): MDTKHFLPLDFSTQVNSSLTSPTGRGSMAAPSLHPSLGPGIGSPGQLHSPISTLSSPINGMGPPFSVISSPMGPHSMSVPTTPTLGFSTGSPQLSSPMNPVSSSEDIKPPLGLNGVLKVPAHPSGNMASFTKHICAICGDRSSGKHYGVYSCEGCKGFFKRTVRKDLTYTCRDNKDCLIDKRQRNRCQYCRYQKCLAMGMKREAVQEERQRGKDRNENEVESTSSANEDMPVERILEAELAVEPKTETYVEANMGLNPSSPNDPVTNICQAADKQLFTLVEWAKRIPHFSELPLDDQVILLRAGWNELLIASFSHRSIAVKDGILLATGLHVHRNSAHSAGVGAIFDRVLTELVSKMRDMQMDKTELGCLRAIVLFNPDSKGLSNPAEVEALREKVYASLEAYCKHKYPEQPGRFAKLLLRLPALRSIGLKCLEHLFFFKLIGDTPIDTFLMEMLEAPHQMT

As for `COCCCOCCCOC`, the Potency result in test [1], in [2], in test [7], in [8], in [10] and in test [11] was “inactive” each time. Moreover, in test [13], the Potency entry was “inactive”. Also, the result in [3], in test [4], in test [5], in test [6], in test [9] and in [12] was inactive.
As for `C=COCC1CCC(CO)CC1` (configuration not stated), the Potency result in test [1], in test [2], in test [7], in test [8], in test [10] and in [11] was “inactive” each time. The Potency result in test [14] and in [13] was “inactive” in each case. The compound was called inactive in test [3], in test [4], in [5], in test [6], in test [9] and in test [12].
In the case of `CCCN1CCCC[C@H]1C(=O)Nc1c(C)cccc1C`, the Potency result in test [1], in test [2], in [7], in test [8], in [10] and in [11] was “inactive” each time. Further, the Potency entry in [14] and in test [13] was “inactive” throughout. Also, the outcome in test [3], in test [4], in [5], in test [6], in test [9] and in test [12] was inactive.
On to `CCc1ccc(O)c(OC)c1`, for which the Potency result in [1], in test [2], in test [7], in [8], in test [10] and in [11] was “inactive” in each case. For the same compound, the Potency entry in [14] and in test [13] was “inactive” each time. The call in [3], in [4], in test [5], in [6], in test [9] and in [12] was inactive.
Take `N#Cc1ccc(C2CCCc3cncn32)cc1` (configuration not stated): the Potency entry in test [1], in [7], in test [8], in [11], in [14] and in test [13] was “inactive” in each case. The result in test [3], in [4], in [5], in test [6], in test [9] and in test [12] was inactive.
`CN(C)CCCNCCCN(C)C`: the Potency entry in test [1], in [7], in test [8], in test [10], in test [11] and in [14] was “inactive” throughout. Moreover, in test [13], the Potency result is “inactive”. The compound was classed as inactive in test [3], in test [4], in test [5], in [6], in test [9] and in [12].
As for `NC(CSCC(=O)O)C(=O)O` (configuration not stated), the Potency result in test [1], in test [2], in [7], in test [8], in [10] and in test [11] was “inactive” in each case. Moreover, the Potency entry in [14] and in test [13] was “inactive” in each case. Moreover, the compound was classed as inactive in test [3], in [4], in [5], in test [6], in [9] and in test [12].
As to `CC1(C)CO[C@@H](CC(=O)O)CN1`, the Potency entry in test [1], in test [2], in test [7], in test [8], in test [10] and in [11] was “inactive” in each case. In addition, the Potency entry in test [14] and in [13] was “inactive” throughout. Moreover, the call in test [3], in test [4], in test [5], in test [6], in test [9] and in test [12] was inactive.
Turning to `CN(C)CCCN1c2ccccc2CCc2ccc(Cl)cc21`, the Potency in [1] was 43.6 µM (active); in [2], 38.9 µM (active); in test [7] it was 19.3 µM (active); in test [11], 38.9 µM (active). Besides, the result in test [3], in test [4], in test [5], in test [6], in [12] and in [15] was inactive. In addition, the compound was classed as inactive in [16] and in test [17]. The Potency result in test [8] and in [10] was “inactive” in each case.
